Among all 5,500 compounds or so, about 2,000 (36%) were called active. About 18% were inconclusive and are not listed. Rule as the data show it: active = normalized growth mostly below about 0.91 (no sharp cut-off); inconclusive = no clear call, values can overlap the other calls; inactive = mostly above about 0.92. Some of the results follow.
Test: chemical genetic growth profiling, strain panel (AID 1159580);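 also: tested at 20 µM; growth read once vehicle control cultures reached saturation at 30 °C; 1 = growth at the plate median or of vehicle wells; lower values mean less growth of the strain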
Conditions: S. cerevisiae deletion strains, growth OD

Measured: normalized growth

O=C(CNC(=O)c1ccc(Cl)cc1)NO
inactive: locus YAL021C, strain ccr4, hits give low values 1.01 | locus YAL026C, strain drs2, hits give low values 1.01 | locus YAL030W, strain snc1, hits give low values 1.01 | locus YBL061C, strain skt5, hits give low values 1.01 | locus YBR009C, strain hhf1, hits give low values 1.01 | locus YBR023C, strain chs3, hits give low values 1.02 | locus YBR171W, strain sec66, hits give low values 1.02 | locus YBR231C, strain swc5, hits give low values 1.01 | locus YBR279W, strain paf1, hits give low values 1.01 | locus YCL011C, strain gbp2, hits give low values 1.01 | locus YCL016C, strain dcc1, hits give low values 1.02 | locus YCL061C, strain MRC1, hits give low values 1 | locus YCL069W, strain vba3, hits give low values 1.01 | locus YCR088W, strain abp1, hits give low values 1.01 | locus YDL005C, strain med2, hits give low values 1.02 | locus YDL040C, strain nat1, hits give low values 1.01 | locus YDR001C, strain nth1, hits give low values 1 | locus YDR069C, strain doa4, hits give low values 1.01 | locus YDR137W, strain rgp1, hits give low values 1.03 | locus YDR159W, strain sac3, hits give low values 1.01 | locus YDR195W, strain ref2 0.972 | locus YDR297W, strain sur2, hits give low values 1.04 | locus YDR334W, strain swr1, hits give low values 1.02 | locus YDR335W, strain msn5, hits give low values 1.02 | locus YDR392W, strain spt3, hits give low values 1 | locus YEL003W, strain gim4, hits give low values 1.01 | locus YEL037C, strain rad23, hits give low values 1.04 | locus YEL061C, strain CIN8 (second series), hits give low values 1.01 | locus YER015W, strain faa2, hits give low values 1.01 | locus YER016W, strain bim1, hits give low values 1.02 | locus YER111C, strain swi4, hits give low values 1.01 | locus YER155C, strain BEM2 (second series), hits give low values 1.03 | locus YFR010W, strain ubp6, hits give low values 1.02 | locus YGL167C, strain pmr1, hits give low values 1.01 | locus YGL173C, strain kem1, hits give low values 1.02 | locus YGL227W, strain vid30, hits give low values 1.01 | locus YGL240W, strain doc1, hits give low values 1.01 | locus YGL253W, strain hxk2, hits give low values 1.01 | locus YHR013C, strain ard1, hits give low values 1.04 | locus YHR027C, strain rpn1, hits give low values 1.01 | locus YHR030C, strain SLT2, hits give low values 1.02 | locus YHR079C, strain IRE1, hits give low values 1.03 | locus YHR142W, strain chs7, hits give low values 0.997 | locus YJL092W, strain hpr5, hits give low values 1.01 | locus YJL095W, strain BCK1 (second series), hits give low values 1 | locus YJL095W, strain BCK1, hits give low values 1.06 | locus YJL115W, strain asf1, hits give low values 1.02 | locus YJL129C, strain trk1, hits give low values 1.03 | locus YJL154C, strain vps35, hits give low values 1.02 | locus YJL164C, strain tpk1, hits give low values 1.01 | locus YJL166W, strain qcr8, hits give low values 1.01 | locus YJL187C, strain SWE1, hits give low values 1.01 | locus YJR066W, strain TOR1, hits give low values 0.941 | locus YKL160W, strain elf1, hits give low values 1.01 | locus YKR026C, strain gcn3, hits give low values 0.992 | locus YKR091W, strain srl3, hits give low values 1.01 | locus YLL001W, strain dnm1, hits give low values 1.03 | locus YLL026W, hits give low values 1.01 | locus YLL041C, strain sdh2, hits give low values 1.02 | locus YLR027C, strain aat2, hits give low values 1.01 | locus YLR113W, strain HOG1, hits give low values 1.04 | locus YLR221C, strain rsa3, hits give low values 1.01 | locus YLR258W, strain gsy2, hits give low values 1.02 | locus YLR262C, strain YPT6 (second series), hits give low values 1.03 | locus YLR320W, strain mms22, hits give low values 1.01 | locus YLR342W, strain FKS1, hits give low values 1.01 | locus YLR357W, strain rsc2, hits give low values 1.02 | locus YLR370C, strain arc18, hits give low values 1.01 | locus YLR384C, strain iki3, hits give low values 1.02 | locus YML120C, strain ndi1, hits give low values 1.01 | locus YMR058W, strain fet3, hits give low values 1.01 | locus YMR125W, strain sto1, hits give low values 1.01 | locus YMR129W, hits give low values 1.01 | locus YMR205C, strain PFK2, hits give low values 1.01 | locus YMR231W, strain pep5, hits give low values 1.02 | locus YNL071W, strain lat1, hits give low values 1.02 | locus YNL183C, strain NPR1, hits give low values 0.951 | locus YNL209W, strain ssb2, hits give low values 1.02 | locus YNL248C, strain rpa49, hits give low values 1.01 | locus YNL322C, strain KRE1 (second series), hits give low values 1.01 | locus YNR049C, strain mso1, hits give low values 1.01 | locus YOR001W, strain rrp6, hits give low values 1.02 | locus YOR070C, strain gyp1, hits give low values 1.02 | locus YOR080W, strain dia2, hits give low values 1.01 | locus YOR083W, strain WHI5, hits give low values 1.01 | locus YOR106W, strain vam3, hits give low values 1.02 | locus YOR231W, strain MKK1, hits give low values 1.01 | locus YOR265W, strain rbl2, hits give low values 1.01 | locus YOR270C, strain vph1, hits give low values 1.05 | locus YOR290C, strain snf2, hits give low values 1.03 | locus YPL051W, strain arl3, hits give low values 1.01 | locus YPL078C, strain atp4, hits give low values 1.01 | locus YPL106C, strain sse1, hits give low values 1.04 | locus YPL240C, strain hsp82, hits give low values 1.02 | locus YPL256C, strain CLN2, hits give low values 0.997

From PubChem BioAssay AID1159580 (chemical genetic matrix, 2015)
